PubChem BioAssay AID1508600 (Functional Genomics Laboratory (NCATS/FGL), 2020)
In all, about 53,000 sequences went through this assay and about 3,700 (7%) were called active. This is one part of a sample in which actives are shown more often than they occur. A number with no mark means an inactive call.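 Rule for the calls: active = gene knockdowns whose robust z-score for IL-1 alpha signal is at least 2 or at most -2, so actives lie on both sides; inactive = the rest.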

Test: Components of the Cytosolic LPS Sensing Pathway: Gene Identification via Genome-wide siRNA Screen;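 note: robust z of the log signal after scaling to non-targeting control siRNA wells of the plate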
Conditions: RAW264.7 macrophages, IL-1a HTRF, actives lie on both sides, screened at 100 nM (by protocol), cells primed 5 h with Pam3CSK4 first
In short: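 Using IL-1a HTRF as read-out, the screen measured release from RAW264.7 cells after 48h siRNA knockdown (100 nM), 5 h Pam3CSK4 priming and 24 h cytosolic LipidA. Values were expressed relative to negative-control wells as robust z-scores.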
GGCAGAAACAGUCCUUGUUTT against Gfra4 showed a z-score of -1.54.
In the case of GCAGAGUCUGGAUCAACAUTT against Efcab14, the z-score is reported as -0.583.
“GGUGAAAAGAUGCAGGUGATT against Atp1a3” gave a z-score of -1.1.
With CGAGCAAAUCUCAUUCAAGTT against Oxgr1 the z-score was 3.07 (active).
Work on GCUUGUGUUUUAGAGCCGCTT against Mat1a yielded a z-score of 0.653.
Work on GGGACAAUAAAACCAACACTT against Ulk4 yielded a z-score of -1.04.
GGAGAAAGGUGCUUCCGAUTT against Mrpl19 showed a z-score of 0.47.
With CCUACUUGGGAAAGUUCGCTT against Egr3 the z-score was 1.5.
For GGGCAACACAGGACAUCUATT against Amot, the z-score was -0.35.
With GGCUGCACAAAACGAGAUCTT against Tcirg1 the z-score was -0.0738.
Sequence GGCUAUGCUUCUUUCCUUUTT against Cfhr1 has a z-score of 0.846.
For GGAGACUGUCUAAUAAAAATT against Medag, the z-score was 0.0572.
Work on CUACGUGCUAGCUCAAGGATT against Mmp28 yielded a z-score of -1.1.
GGGUUUUUUUUUUCCUUCCTT against Hsd17b1 gave a z-score of -0.0306.
For GGUGAUUUGAACUGUGAAATT against Tmem126a, the z-score was -0.963.
For GCCAUUUGAAACUCUCCUGTT against Gstp3, the z-score was -1.71.
ACUAUGGUUGGUUCAAACGTT against Acat2 gave a z-score of -1.23.
With GGCGAUAGACGAGUAUCAGTT against Aida the z-score was 0.41.
With GGACUACCUGUGUAUGCUCTT against Dcaf12l1 the z-score was 1.3.
With GGCCUGCUUUGUUCUGAAUTT against Olfr846 the z-score was -2.53 (active).
GGCAUGAUCAGCACAUCACTT against Rpap1 gave a z-score of 0.578.
Work on GGACGGCAAAUUUGGUUUCTT against Mmp9 yielded a z-score of 1.28.
Sequence GCACAGCUUUUUGGAUCUGTT against Zfyve26 has a z-score of -0.75.
For GGAGGAAAAUGAUGGAGAGTT against Lysmd1, the z-score was 2.28 (active).
GGCCGUUCAUUUCCUCAUCTT against Galr2 showed a z-score of -0.359.
With GGCAACUAUAAGUACAUAGTT against Gsta3 the z-score was 3.87 (active).
In the case of GCCAGUCCUGAUAGCAUCATT against Rhox6, the z-score is reported as -3.2 (active).
Sequence CCCAAGCCUACCUUACGAGTT against Hipk2 has a z-score of -1.67.
GCUUAUAAAGUAGUGGUUUTT against Wnt2b gave a z-score of -0.384.
With GCGAUUUCACACCAUCACATT against Rab10 the z-score was -1.03.
With CCAAUGAUUUCCUGCUAAATT against Lst1 the z-score was 3.21 (active).
With GGACUGGUCAGAGAUGGAUTT against Pced1a the z-score was 5.33 (active).
CCCACAUCCCUAAGUUGUGTT against Kash5 showed a z-score of 1.55.
With GGAAAAUUACAGAAUUGGATT against Dnali1 the z-score was 0.323.
For CCUCGAGUCACCAACAUCGTT against Stt3b, the z-score was -2.46 (active).
Work on GCUGUCCAAGUACGAGACATT against Atoh7 yielded a z-score of 0.0721.
In the case of GGGAUGACCUGCCAUUCAUTT against Atp7a, the z-score is reported as 3.47 (active).
With GGUCUAUCUGAAGAACAGUTT against Xpo5 the z-score was 1.02.
GGAGAUCCAAGAGAAAUUUTT against Csf3r gave a z-score of 1.18.
In the case of CCUUAAUCGCAUCAAAUUATT against Slc1a3, the z-score is reported as 2.35 (active).
Sequence GGGUUACUUUAGCUAUUUCTT against Rbm14 has a z-score of -1.11.
With GGAGAGAUGUUUAUGAAUATT against Slc6a14 the z-score was -0.429.
GGAAAGUGGACACCUUCCATT against Vezt gave a z-score of 1.2.
With CCACUGUGCUCAAUUUGCATT against Slc9a2 the z-score was -0.372.
In the case of GGAACCAUGGACCUUAAUUTT against Rbm4, the z-score is reported as 0.291.
In the case of GGACAUGCUCUAUAAGAAGTT against Pabpc5, the z-score is reported as -0.642.
GGAAGAUGAACUUCGUACCTT against Slc4a2 showed a z-score of -0.438.
For CGUAGUACCCAUGAAUUACTT against Adora2a, the z-score was 4.87 (active).
For CCUGAACAUAAAGUUUACUTT against Catsper4, the z-score was 0.209.
GGAAAGAAGAAAUGAGAAGTT against Gm9871 gave a z-score of -1.57.
In the case of “GGCAAUAACAUUGCCUCGGTT against Igf1r”, the z-score is reported as 0.632.
In the case of GGACUAGUGUGAAAAAGGATT against Nsd1, the z-score is reported as -2.87 (active).
In the case of GGAGCCAGAACCUGAAAUUTT against Ankrd1, the z-score is reported as 2.86 (active).
CCCAAUGUUUCUAAUCAUGTT against Arhgap12 showed a z-score of 0.306.
Sequence GCAGCAUAGAGACUAAAUCTT against Usp17la has a z-score of 0.604.
For GGAAUUUGUGGAAACAGGATT against Tnfaip3, the z-score was -0.441.
In the case of GGCAACUUGGGAGUUUCACTT against Kcnab1, the z-score is reported as 1.41.
Work on CCAAUCCUGAAUAAUGAGATT against Spag17 yielded a z-score of 0.0419.
CCCUAAUUCUUAGGCCUUUTT against Bloc1s3 showed a z-score of -0.242.
For GGUUUACAGCAUCAUUAAATT against Shmt1, the z-score was 0.345.
In the case of GUCAUCAUGAACCAAGAGATT against Olfr713, the z-score is reported as -2.18 (active).
CGUGCAUCCCUAUAUCCUATT against Panx2 showed a z-score of 0.343.
Work on GGAGUGUGAGGUCCUCUCUTT against Sdsl yielded a z-score of 1.85.
In the case of GGAAGGUAUCCACUGUGCATT against Nme6, the z-score is reported as -1.46.
With GGUCUCAUAGAGUGUUACUTT against Anapc7 the z-score was 4.38 (active).
GGCUACAAAUCCAACUAUCTT against Ppp1r32 gave a z-score of 0.181.
Work on GGACGUAACAAAAUGUUCUTT against P2ry12 yielded a z-score of 0.578.
For GGUGUGAUGCUUGAGUGUCTT against Skint3, the z-score was 2.08 (active).
Sequence GGAAGUAUUUGAUCAUGGATT against Smarca5 has a z-score of -0.465.
For GGCUACAAAGGAGUUCCUATT against Sgf29, the z-score was 0.516.
In the case of GGUUGGUGAUGGCACAAACTT against Cct8, the z-score is reported as -0.469.
With GCAAAUUAAGCACUGUAAGTT against Dennd1b the z-score was 0.379.
Work on GCAUAGUCUUGUUAACCAGTT against Poldip3 yielded a z-score of -0.689.
In the case of GGAGAUGCCAGAGGUCAAATT against Gzmk, the z-score is reported as 2.08 (active).
GGACACUAUGACGGAAGUATT against Apoe showed a z-score of -1.13.
CCAGUCAUUGUGCUUGUUATT against Sox12 showed a z-score of 0.929.
GCUUUAUUGACACGACCCGTT against Rbm19 gave a z-score of 0.184.
For GGAGGUGGAUCAAAUGGCATT against Gnrh1, the z-score was -0.667.
For GGUGGUGUCAACCUUAAAATT against Nrsn1, the z-score was 0.253.
GCCAAGCUUAAGAACUUAATT against Oas3 showed a z-score of 1.51.
With GGUCACCAAGCAACACAAUTT against Fen1 the z-score was 2.56 (active).
For GCAAGAUGGUAUCAGCAGATT against Sde2, the z-score was -2.1 (active).
With GGAAAACCUUGGACAGGAGTT against Olfr876 the z-score was -0.267.
GGAUGCAGAUGCUGUGGACTT against S100a1 showed a z-score of -0.918.
For GGAGAUUUUCAAGAGACUCTT against 0610010F05Rik, the z-score was 1.94.
In the case of GGACAGUGCCACUUAAACCTT against Tbxa2r, the z-score is reported as -1.
In the case of CCGUUUACGGCCACUAACUTT against Phkg2, the z-score is reported as 3.68 (active).
Sequence CGAUAAACUGGAUACCACUTT against Sntn has a z-score of 0.437.
With CCGUGAAUUUGGAUGAUGGTT against T2 the z-score was -1.98.
For GGUGGUAACCAAUCAUUACTT against Cd200r1, the z-score was -0.296.
Work on GGAAAAUUGGACCAAUUUCTT against Ric3 yielded a z-score of -0.339.
With GCCCUUUGACAAUUUGUUUTT against Stra6l the z-score was -0.661.
With GCUGUGAAAACGCAGUUACTT against Ccser2 the z-score was 1.77.
For GGUGACCAAAAAAGCUUUATT against Pax9, the z-score was 1.37.
Sequence GGUUCCUAUACCCAACGGUTT against Mrgpra7 has a z-score of -1.07.
In the case of CGACUUUUCUCAUUAUGAGTT against Ythdf1, the z-score is reported as -2.58 (active).
In the case of GCUCGAGGCUUAGAAGACUTT against Hspb3, the z-score is reported as 2.23 (active).
In the case of GGAGAAAUUCAAAAGGAAUTT against Ms4a6d, the z-score is reported as -0.764.
In the case of CGUUGUGAGGUUAUACGACTT against Tbc1d20, the z-score is reported as -0.862.
GAUUUCAAGAUCCAGACUCTT against Riiad1 gave a z-score of -0.435.
Sequence GGUCAGAGUGCCUCUUGAATT against Slc7a5 has a z-score of -0.8.
With GGAUGGUCACGGAAGUUCUTT against Lmf2 the z-score was 2.36 (active).
GCCACUCAGAGUGUGGAGUTT against Ddx20 gave a z-score of -0.95.
Sequence GGAAGAAAGAGUGUAUCAATT against Idi2 has a z-score of 0.487.
GGAACACGAAUCAUUUAUGTT against Eif4ebp2 gave a z-score of 0.351.
GGUUUUUGAUAAUUGCCAUTT against Gcsh showed a z-score of -1.98.
For GGAGAUUCACUUUCUAUCUTT against B3gnt9, the z-score was 0.656.
CGAAGGCUUUUGAAUUCAATT against Pcdh17 gave a z-score of 0.41.
